Holding throughout (test): NCI-60 one-dose screen, 48 h (100 = growth as untreated, 0 = no growth, -100 = all killed)
Holding throughout (settings): 10 µM

For assay [1], the system named is DU-145 prostate.
In assay [2] the test system is MALME-3M melanoma.
The test system of assay [3] is MDA-MB-231 breast.
Assay [4] concerns RXF 393 renal.
Assay [5] deals with UACC-257 melanoma.
Assay [6] relates to M14 melanoma.
The test system of assay [7] is HCT-15 colon.
In assay [8] the test system is HT29 colon.
The test system of assay [9] is PC-3 prostate.
The subject of assay [10] is SK-MEL-5 melanoma.
Assay [11] has as its system UACC-62 melanoma.
The subject of assay [12] is LOX IMVI melanoma.
The test system of assay [13] is SK-MEL-28 melanoma.
The test system of assay [14] is SF-268 CNS.
The subject of assay [15] is SF-295 CNS.
The subject of assay [16] is SF-539 CNS.
Assay [17] has as its system SNB-75 CNS.
Assay [18] relates to SNB-19 CNS.
Assay [19] has as its system U251 CNS.
The subject of assay [20] is K-562 leukemia.

About 83,000 compounds went through this panel and 20% of them were active in at least one assay; those are over-represented in the sample as a whole.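 How to read the values: 0–100, growth inhibition (40 = 60% inhibited); 0, no net growth; -100 to 0, cell death (-40 = 40% of starting cells died; -100 = all dead).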 Unmarked numbers belong to inactive results. The source made the active and inactive calls. The calls were made as follows: active = growth percent below 10; inactive = the rest.

Consider `CC(C)[N+]1(C)C2CC[C@@H]1CC(OC(=O)C(CO)c1ccccc1)C2` (stereo partly specified), for which the growth in [1] is 117%; in [2] it was 103%; in [3], 98.8%; in assay [4], 120%; in [5], 96.9%; in [6], 110%. Also, the growth in assay [7] was 107%; in assay [8], 106%; in assay [9], 92.4%; in assay [10] it was 95.6%; in assay [11], 108%; in [12], 94.5%. For the same compound, the growth in [13] is 122%.
Turning to `CNC(=O)c1c(I)c(NC(C)=O)c(I)c(C(=O)O)c1I`, the growth in assay [1] is 113%; in [2], 112%; in assay [3], 95.5%; in [4], 115%; in assay [14], 108%; in assay [15], 119%. The growth in [16] was 109%; in assay [5], 114%; in assay [7], 105%; in assay [8], 103%; in assay [17], 87.3%; in assay [18] it was 96.2%. The growth in assay [19] is 102%; in assay [9], 93%; in [10] it was 108%; in [11], 98.5%; in assay [12], 94.5%; in assay [13], 114%.
Regarding `CC(C)=CCC/C(C)=C/CC/C(C)=C/CC/C=C(\C)CC/C=C(\C)CCC(=O)Nc1ccn(C2OC(CO)C(O)C2(F)F)c(=O)n1` (stereo unspecified), the growth in assay [20] was 26.7%; in assay [3], 65.2%; in assay [14], 19.9%; in assay [15], -41.3% (active); in [16] it was -22.3% (active); in [5] it was 18.5%. Also, the growth is 2.42% (active) in [6]; 50.9% in assay [7]; 36.2% in assay [8]; 4.15% (active) in [17]; 23.4% in [18]; 20.5% in assay [19]. Also, the growth in assay [9] was 37.2%; in assay [10] it was -63.4% (active); in assay [11], 22%; in assay [12], 5.76% (active); in assay [13] it was 60%.
Turning to `Cc1c(C(N)=O)sc2c1c(=O)n(Cc1ccccc1)c1nnc(-c3ccc(Br)cc3)n21`, the growth in assay [1] was 31.7%; in assay [3], 18.8%; in [4] it was 15.9%; in [14] it was 29.4%; in assay [15], 15.8%; in assay [16], 13.1%. The growth is -0.619% (active) in assay [5]; -22.5% (active) in assay [6]; 25.3% in assay [7]; 28.6% in assay [8]; 51.8% in assay [18]; 11.5% in [19]. The growth in assay [9] was 37.2%; in assay [10] it was -38.2% (active); in assay [11] it was 6.17% (active); in assay [12], 5.15% (active); in assay [13], 46.2%.
Consider `CCCCCC(=O)O[C@]1(C(C)=O)CCC2C3CCC4=CC(=O)CC[C@]4(C)C3CC[C@@]21C` (stereo partly specified), for which the growth in assay [1] was 55.4%; in [2], 62.1%; in assay [3] it was 29.1%; in assay [4] it was 53.2%; in [14] it was 43.6%; in [15], 13.1%. In addition, the growth in assay [16] is 74.8%; in assay [5], 14%; in assay [6], 23.8%; in assay [7] it was 26.2%; in [8], 16.6%; in assay [17], 46.3%. The growth in assay [18] was 43.7%; in assay [9], 6.12% (active); in assay [10], -1.8% (active); in [11] it was 18.5%; in assay [12] it was 10.4%; in [13], 49.4%.
Turning to `CN(C)c1ccc(/C=N/NC(=O)c2ccccc2Nc2cccc(C(F)(F)F)c2)cc1`, the growth was 77.8% in assay [20]; 70.9% in assay [3]; 93.7% in assay [14]; 111% in assay [15]; 105% in assay [16]; 101% in assay [5]. Further, the growth was 105% in assay [6]; 78.2% in [7]; 97.2% in assay [8]; 94.4% in assay [17]; 92.7% in assay [18]; 81.1% in [19]. The growth in assay [9] was 76.1%; in assay [10] it was 81.8%; in assay [11] it was 86.3%; in assay [12] it was 65.3%; in assay [13] it was 91.2%.
In the case of `CCC(=O)OC1CCC2C3CCC(=O)OC3C(C)(CCC(=O)O)CC12C` (stereo unspecified), the growth in assay [20] was 2.12% (active); in assay [3], 19.6%; in [14] it was 50.1%; in assay [15] it was -18.6% (active); in [16], 5.18% (active); in assay [5], 55.7%. For the same compound, the growth in [6] is 25.8%; in assay [7], 24.2%; in assay [8] it was 4.42% (active); in assay [17] it was -1.91% (active); in assay [18] it was 62.8%; in [19], 28.3%. Further, the growth in assay [9] is 31.4%; in [10], -83.5% (active); in assay [11] it was 45.9%; in [12], 30.9%; in [13] it was 59.8%.
With `COc1ccc(-c2nn(-c3cccc(Cl)c3)cc2-c2c(C#N)c(N)n(N)c(=O)c2C#N)cc1`, the growth in assay [1] was 90.5%; in [3], 75.3%; in [4] it was 65.3%; in assay [14] it was 60.2%; in assay [16], 72.8%; in assay [5], 90.3%. Also, the growth in assay [6] was 73.5%; in assay [7] it was 94.9%; in [8], 66.3%; in [17], 48.6%; in [18], 64%; in [9] it was 54%. For the same compound, the growth was 81.9% in assay [10], 75.8% in assay [11], 29.5% in assay [12] and 91.6% in assay [13].
As for `Cc1cc(=O)n2nnc3cc(Cl)c(Cl)cc3n12`, the growth was 105% in assay [1]; 107% in [3]; 91.9% in assay [4]; 101% in assay [14]; 111% in assay [15]; 108% in assay [16]. Moreover, the growth was 102% in [5]; 96.9% in assay [6]; 103% in assay [7]; 106% in assay [8]; 95.6% in assay [17]; 110% in assay [18]. For the same compound, the growth in assay [19] is 94.8%; in [9], 94.4%; in assay [10], 110%; in assay [11], 106%; in assay [12], 87.3%; in [13], 105%.
